From PubChem BioAssay AID1347074 (Center for Chemical Genomics, University of Michigan, 2019)
About 2,800 (6%) of roughly 47,000 compounds were called active. The list comes from a sample in which actives are over-represented; it also holds similar structures and randomly drawn compounds. Unmarked numbers belong to inactive results. No stated cut-off is given here; in the data, active means z-score above about 3 (passing the limit was not always enough); inactive means the rest.

Each molecule was assayed against Endoribonuclease Dicer (Homo sapiens) (UniProt Q9UPY3) (assay: inhibitors of Dicer pre-microRNA processing, primary screen, biochemical, cat-ELCCA, chemiluminescence (AID 1347074;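 further: plate controls were vehicle for no effect and no enzyme for full effect; higher signal means more uncleaved substrate so more Dicer inhibition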)). Conditions: cat-ELCCA pre-miR-21 Dicer processing, at 25 µM, hits give high values.
Sequence of Endoribonuclease Dicer (Homo sapiens) (Q9UPY3 whole entry, looked up): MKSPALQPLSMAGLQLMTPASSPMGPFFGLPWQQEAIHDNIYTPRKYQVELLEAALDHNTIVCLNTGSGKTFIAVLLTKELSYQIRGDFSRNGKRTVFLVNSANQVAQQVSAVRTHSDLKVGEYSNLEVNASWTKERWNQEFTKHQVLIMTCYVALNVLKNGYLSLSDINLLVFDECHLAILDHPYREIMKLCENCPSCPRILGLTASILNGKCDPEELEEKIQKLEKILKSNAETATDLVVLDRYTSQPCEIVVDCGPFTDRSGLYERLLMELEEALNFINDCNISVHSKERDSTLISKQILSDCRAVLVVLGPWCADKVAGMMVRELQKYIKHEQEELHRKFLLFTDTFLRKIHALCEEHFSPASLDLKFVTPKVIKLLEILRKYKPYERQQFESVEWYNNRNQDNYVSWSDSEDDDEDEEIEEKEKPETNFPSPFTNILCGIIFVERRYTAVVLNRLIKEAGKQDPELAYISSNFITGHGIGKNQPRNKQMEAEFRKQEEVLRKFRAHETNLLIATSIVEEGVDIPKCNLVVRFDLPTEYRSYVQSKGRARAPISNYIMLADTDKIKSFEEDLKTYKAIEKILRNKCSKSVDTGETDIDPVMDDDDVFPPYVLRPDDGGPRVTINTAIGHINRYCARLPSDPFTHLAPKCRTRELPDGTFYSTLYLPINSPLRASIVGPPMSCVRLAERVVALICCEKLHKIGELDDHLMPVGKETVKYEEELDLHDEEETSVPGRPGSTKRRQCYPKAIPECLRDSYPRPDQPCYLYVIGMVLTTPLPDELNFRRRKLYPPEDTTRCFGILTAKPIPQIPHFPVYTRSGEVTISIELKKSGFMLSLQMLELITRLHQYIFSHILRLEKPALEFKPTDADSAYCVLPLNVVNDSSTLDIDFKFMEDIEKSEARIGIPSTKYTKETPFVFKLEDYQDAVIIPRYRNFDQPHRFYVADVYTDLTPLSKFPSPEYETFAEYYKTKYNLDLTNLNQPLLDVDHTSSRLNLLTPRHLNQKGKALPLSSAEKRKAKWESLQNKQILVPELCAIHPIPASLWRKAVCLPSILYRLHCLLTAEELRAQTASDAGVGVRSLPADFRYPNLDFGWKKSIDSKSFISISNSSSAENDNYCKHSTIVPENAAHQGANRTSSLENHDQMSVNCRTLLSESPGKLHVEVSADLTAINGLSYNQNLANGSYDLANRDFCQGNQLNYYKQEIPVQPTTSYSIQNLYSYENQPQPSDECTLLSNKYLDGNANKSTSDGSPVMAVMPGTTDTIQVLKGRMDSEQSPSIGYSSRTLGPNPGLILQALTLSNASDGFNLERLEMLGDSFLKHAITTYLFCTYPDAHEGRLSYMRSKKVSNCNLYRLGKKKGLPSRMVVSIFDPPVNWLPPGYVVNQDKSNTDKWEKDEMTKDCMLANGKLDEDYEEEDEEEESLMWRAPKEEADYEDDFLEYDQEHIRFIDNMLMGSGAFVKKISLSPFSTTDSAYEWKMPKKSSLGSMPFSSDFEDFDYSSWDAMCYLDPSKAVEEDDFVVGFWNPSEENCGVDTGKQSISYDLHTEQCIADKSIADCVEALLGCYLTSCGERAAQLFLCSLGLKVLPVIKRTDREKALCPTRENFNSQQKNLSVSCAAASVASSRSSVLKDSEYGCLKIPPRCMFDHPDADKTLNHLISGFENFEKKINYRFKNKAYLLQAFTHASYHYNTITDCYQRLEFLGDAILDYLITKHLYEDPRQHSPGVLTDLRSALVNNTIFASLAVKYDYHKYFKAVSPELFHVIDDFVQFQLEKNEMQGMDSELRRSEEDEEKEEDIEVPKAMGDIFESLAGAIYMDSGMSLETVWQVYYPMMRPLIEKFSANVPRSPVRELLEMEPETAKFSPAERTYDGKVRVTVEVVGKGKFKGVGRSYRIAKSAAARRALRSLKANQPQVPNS

SMILES | z-score
O=C1c2ccccc2C(=O)C1c1ccccc1F | 20.4 (active)
CCOCCOC(=O)C1=C(C)NC2=C(C(=O)CCC2)C1c1ccc(O)c(OCC)c1 (centres undefined) | -0.34
CC(C)NC(=S)N/N=C/c1ccn[nH]1 | 3.01 (active)
Cc1ccc(S(=O)(=O)Nc2cccc(-c3cn4ccccc4n3)c2)cc1C | 5.71 (active)
Cc1nc2cc(NCc3ccccn3)ccc2n1C | 3.02 (active)
Cc1cc(=O)[nH]c(SCc2ccc(Cl)cc2)n1 | 0.25
CN1c2ccc(Cl)cc2C(C)(C)C12C=Nc1c(ccc3ccccc13)O2 (centres undefined) | -0.52
CCOc1nc(-c2ccc(C)cc2)ccc1-c1noc(C)n1 | 0.71
c1ccc2[nH]c(NCCN3CCOCC3)nc2c1 | -0.76
CS(=O)(=O)n1nc(-c2ccccc2)nc1NCc1ccco1 | 4.95 (active)
O=C1CC(c2ccccc2)CC2=C1C(c1cccc(Cl)c1)Nc1ccccc1N2 (centres undefined) | 1.52
O=C(O)C1=Cc2cc(Cl)ccc2OC1 | 1.52
O=C1N(c2ccccc2)C(=Nc2ccccc2)SC12CC2 | 4.33 (active)
ONC(=Nc1cccc(Cl)c1)c1ccccc1 | 0.78
O=C1COCC(=O)N1c1ccc(F)cc1F | 2.81
COc1ccc(-n2cnc3cc(NCc4ccco4)ccc32)cc1 | 6.39 (active)
Cc1cccc(Nc2nc(-c3ccccc3)cs2)n1 | 3.09 (active)
COc1ccc(O)c(C2=NN3C(C2)c2cccc(OC)c2OC3c2ccccc2)c1 (centres undefined) | 1.51
Fc1ccc(NC2=NCCN=C(Nc3ccc(F)cc3F)SS2)c(F)c1 | -0.47
CCOC(=O)c1ccc(NCN2C(=O)c3ccccc3C2=O)cc1 | 0.49
O=C(NCc1ccccn1)C(=O)Nc1cccc(Br)c1 | 1.05
O=C(O)/C=C/C(=O)Nc1cccc([N+](=O)[O-])c1 | 1.26
O=C1Nc2ccc(Br)cc2C1O (centres undefined) | -6.13
Cc1[nH]nc(NCc2ccccc2)c1[N+](=O)[O-] | -1.14
O=c1[nH]nc(Sc2ncc(Br)cc2[N+](=O)[O-])n1-c1ccc(Cl)cc1 | -0.78

SMILES | z-score
Cc1ccc(/C(O)=C2\C(=O)C(=O)N(CCCN3CCOCC3)C2c2ccc(C)cc2)cc1 (centres undefined) | 0.47
CCOC(=O)c1sc(SC)c(-c2ccccc2)c1N | 11.5 (active)
Clc1ccc(-c2csc(N/N=C\c3ccn[nH]3)n2)cc1 | 0.61
CCOc1cc(C)c(S(=O)(=O)NCc2ccccn2)cc1C | 0.63
N#C/C(=C\c1sccc1Oc1ccccc1)S(=O)(=O)c1ccc(Cl)cc1 | -1.9
O=C(CSc1nc2c(c(C(F)(F)F)n1)CCc1ccccc1-2)NCc1cccnc1 | 2.31
CCOC(=O)c1c(C)oc2ccc(OCc3ccc(C(=O)OC)cc3)cc12 | 0.32
CCOC(=O)C1=C(C)NC2=C(C(=O)c3ccccc32)C1c1cc(Br)c(OC)c(OC)c1 (centres undefined) | 1.14
CC1(C)CC2(CC(C)(c3csc(Nc4ccccc4)n3)OC2=O)C(=O)O1 (centres undefined) | 1.11
O=C1C(=O)N(CCCN2CCOCC2)C(c2ccco2)/C1=C(\O)c1ccc(F)cc1 (centres undefined) | 2.92
CCCc1c(C)nc2scc(-c3ccc(Cl)cc3)n2c1=O | 1.65
O=C(O)CCCC(=O)Nc1ccc2c(c1)OCCO2 | -0.36
CC1([N+](=O)[O-])COC(c2ccccc2)OC1 (centres undefined) | 1.75
CCCCSC1=C(C#N)C(=O)NC(C)S1 (centres undefined) | 1.98
COC(=O)C1=C(C)NC2=C(C(=O)CC(C)(C)C2)C1c1cc(Cl)c(O)c(OC)c1 (centres undefined) | 3.12
Cc1ccc2nc(CCC(=O)O)[nH]c2c1 | 1.6
COc1ccc(C2CC(=O)C3=C(C2)Nc2ccccc2NC3c2cccc(Cl)c2)cc1 (centres undefined) | 2.07
O=C1C2=C(Nc3ccccc3S(=O)(=O)C2c2ccc(Cl)cc2)c2ccccc21 (centres undefined) | 5.21 (active)
O=C(NC1(NCc2ccc(Cl)cc2)C(=O)c2ccccc2C1=O)c1ccc(C(F)(F)F)cc1 | 0.41
CCn1c2c(c(=O)[nH]c1=O)C(c1ccccc1OC)C1=C(N2)c2ccccc2C1=O (centres undefined) | 2.33
CCCOC(=O)C1=C(C)Nc2nnnn2C1c1cc(Br)ccc1OC (centres undefined) | 3.54 (active)
NNC(=O)c1cnn(-c2ccccc2)c1C(F)(F)F | -1.32
Cc1ccc(-c2nc3ccccc3[nH]2)cc1N | 0.04
COCCOC(=O)c1c(C)oc2ccc(NS(=O)(=O)c3ccc(Cl)cc3)cc12 | -0.11
CN(C)c1ccc(NC(=O)CSc2nc(-c3ccco3)cc(C(F)(F)F)n2)cc1 | -1.78

SMILES | z-score
Cc1cc(C)c(C#N)c(Sc2ccc(Cl)cc2)n1 | -0.54
COc1ccc(Cc2nc3c4c5c(sc4ncn3n2)CCCC5)cc1OC | 0.1
Cc1cc(C)c2c(c1)C(=O)C(c1cc(=O)c3ccccc3[nH]1)C2=O (centres undefined) | 1.92
COc1cccc(/C=N/NC(=S)Nc2cc(C(F)(F)F)cc(C(F)(F)F)c2)c1O | 5.84 (active)
COC(=O)c1c(C)oc2ccc(N(C(=O)Oc3ccccc3)S(=O)(=O)c3ccccc3)cc12 | -0.23
Oc1c(C(Nc2ccccn2)c2ccncc2)ccc2cccnc12 (centres undefined) | 1.37
O=C1CC(c2nc3ccccc3n2Cc2ccc(F)cc2)CN1c1ccccc1 (centres undefined) | 5.55 (active)
CC(C)c1cc(C(C)C)c(S(=O)(=O)NCc2cccnc2)c(C(C)C)c1 | -0.34
CC(C)=Cc1nc2cccc(F)c2c(=O)o1 | 0.25
Cc1ccc(-n2nnnc2-c2ccc(Cl)c(Cl)c2)c(C)c1 | -1.31
CCc1ncc(C(O)c2ccccc2)n1C (centres undefined) | -0.48
COc1ccc2c(c1)CCCC2=Nc1ccccc1C(F)(F)F | 4.81 (active)
Cc1ccc(C(=O)CC2(O)C(=O)N(CN3CCCCC3)c3ccc(Br)cc32)cc1 (centres undefined) | 0.51
C1=C(c2cccs2)CC(c2cccs2)=NN=C1c1cccs1 | 3.06 (active)
COc1ccc(C2=Nc3ccccc3SC(c3ccc(OC)c(O)c3)C2)c(O)c1 (centres undefined) | -0.56
Nc1n[nH]c2c1CSc1ccc(Cl)cc1-2 | -4.16
CN(C)NC(=O)c1csnc1-c1c(Cl)cccc1Cl | 3.48 (active)
NC(=S)NNC(=O)c1cccc(C(F)(F)F)c1 | 33.4 (active)
CNC(=O)CSc1nc2ccccc2[nH]1 | 1.43
Cc1[nH]n(C)c(=O)c1C(=O)c1c(-c2c(Cl)cccc2Cl)noc1C | -0.59
Cc1cc(C)c2c(N)c(-c3n[nH]c(=S)n3C)sc2n1 | -3.29
CCCCOCC1CC2(CC(C)(c3csc(Nc4ccccc4Cl)n3)OC2=O)C(=O)O1 (centres undefined) | 0.26
COc1ccc(O)c(C2=NN3C(C2)c2cc(Cl)ccc2OC3c2cccnc2)c1 (centres undefined) | -1.34
CCCc1cc(=O)oc2c1c(C)nn2-c1cccc(Cl)c1 | -1.83
CCOC(=O)c1ccc(NC(=S)N(Cc2ccccc2)C(C)C)cc1 | -0.22

SMILES | z-score
C(#CCN1CCCCC1)COC(c1ccccc1)c1ccccc1 | 4.06 (active)
CCOC(=O)c1c(NC(=O)c2sc3nc(C)cc(COC)c3c2N)sc2c1CCCC2 | -1.64
Cc1cc(Br)ccc1Nc1ncnc(N)n1 | 0.67
COc1cccc(-c2nc(-c3cc4cc(C)ccc4[nH]c3=O)no2)c1 | 0.33
CC(C)(C)NC(=O)NCCCN1CCOCC1 | 0.22
C=CCOc1ccc(C2c3c(oc4ccccc4c3=O)C(=O)N2c2nncs2)cc1 (centres undefined) | -1.03
COC(=O)c1sccc1Oc1ccc(Cl)cc1[N+](=O)[O-] | -0.2
COCCCNC(=O)Cn1cc(C(=O)C2CC2)c2ccccc21 | 1.99
CC1=C(C(=O)OCCc2ccccc2)C(c2cccs2)C2=C(CCCC2=O)N1 (centres undefined) | 0.14
COc1ccc(N2CCN(Cc3nc4c(c(=O)n(C)c(=O)n4C)n3CC(=O)C(C)(C)C)CC2)cc1 | -2.02
CC(C)Cn1c(Cn2c3ccccc3c3ccccc32)n[nH]c1=S | 3.9 (active)
CSc1sc(C(=O)c2ccc(Cl)cc2)c2c1C(=O)CCC2 | -1.08
Cc1nc2cc(-n3c(O)c[nH]c3=O)ccc2s1 | 1.96
COc1cc(OC)cc(-c2nc3n(n2)C(c2ccc(OC)c(OC)c2)C2=C(CC(C)(C)CC2=O)N3)c1 (centres undefined) | 0.99
Cc1noc(C)c1S(=O)(=O)N(C)C1CCCCC1 | 0.73
N#Cc1sc(SCc2ccccc2)c2c1CC(c1ccccc1)CC2=O (centres undefined) | 0.58
COCCCNc1nc(-c2ccccc2)cs1 | 1.18
O=C(Cn1nnc(-c2ccccc2Oc2ccc(Cl)cc2Cl)n1)NNC(=S)Nc1ccccc1C(F)(F)F | 4.43 (active)
CC1(C)S[C@@H]2[C@H](NC(=O)COc3ccccc3)C(=O)N2C1C(=O)O (some centres undefined) (tested in a mixture with another compound) | -0.17
CCOC(=O)c1sc(N2C(=O)c3oc4ccccc4c(=O)c3C2c2cccs2)nc1C (centres undefined) | 1.43
CCc1ccc(C(=O)/C=C/Sc2nc3ccccc3o2)cc1 | 1.33
Cn1c2c(c(=O)n(C)c1=O)C(c1ccc(F)cc1)C1=C(N2)c2ccccc2C1=O (centres undefined) | 1.52
Cc1onc(-c2c(Cl)cccc2Cl)c1C(=O)N=S(C)(C)=O | 0.49
CCS(=O)(=O)n1nc(-c2ccccc2)nc1SCc1ccccc1 | 3.99 (active)
